In PubChem BioAssay AID1159580 (chemical genetic matrix, 2015):
“And” between values parts separate entries of the source, which are not always exact repeats. Equal values may be shown once. The whole screen tested about 5,500 compounds, of which about 2,000 (36%) were called active. Inconclusive results (about 18%) are left out. No stated cut-off is given here; in the data, active means normalized growth mostly below about 0.91 (no sharp cut-off); inconclusive means no clear call, values can overlap the other calls; inactive means mostly above about 0.92. This is one part of the list.

Experiment: chemical genetic growth profiling, strain panel (AID 1159580);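 further: tested at 20 µM; growth read once vehicle control cultures reached saturation at 30 °C; 1 = growth at the plate median or of vehicle wells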
Settings: S. cerevisiae deletion strains, growth OD

Measured: normalized growth

CC(=O)Nc1ccccc1
inactive: locus YAL021C, strain ccr4, stronger effect = lower value 0.971 | locus YAL026C, strain drs2, stronger effect = lower value 0.977 | locus YAL030W, strain snc1, stronger effect = lower value 0.972 | locus YBL061C, strain skt5, stronger effect = lower value 0.962 | locus YBR009C, strain hhf1, stronger effect = lower value 0.977 | locus YBR021W, strain FUR4, stronger effect = lower value 1.02 | locus YBR023C, strain chs3, stronger effect = lower value 0.961 | locus YBR171W, strain sec66, stronger effect = lower value 0.965 | locus YBR229C, strain ROT2, stronger effect = lower value 0.957 | locus YBR231C, strain swc5, stronger effect = lower value 0.963 | locus YBR279W, strain paf1, stronger effect = lower value 0.981 | locus YCL011C, strain gbp2, stronger effect = lower value 0.962 | locus YCL016C, strain dcc1, stronger effect = lower value 0.966 | locus YCL029C, strain bik1, stronger effect = lower value 0.983 | locus YCL061C, strain MRC1, stronger effect = lower value 0.987 | locus YCL069W, strain vba3, stronger effect = lower value 0.962 | locus YCR088W, strain abp1, stronger effect = lower value 0.976 | locus YDL005C, strain med2, stronger effect = lower value 0.98 | locus YDL035C, strain GPR1, stronger effect = lower value 0.987 | locus YDL040C, strain nat1, stronger effect = lower value 0.97 | locus YDL074C, strain BRE1, stronger effect = lower value 0.963 | locus YDL101C, strain DUN1, stronger effect = lower value 0.98 | locus YDL134C, strain PPH21, stronger effect = lower value 1.02 | locus YDL185W, strain tfp1, stronger effect = lower value 0.986 | locus YDL192W, strain arf1, stronger effect = lower value 0.985 | locus YDR001C, strain nth1, stronger effect = lower value 0.974 | locus YDR069C, strain doa4, stronger effect = lower value 0.959 | locus YDR101C, strain arx1, stronger effect = lower value 0.982 | locus YDR137W, strain rgp1, stronger effect = lower value 1.01 | locus YDR150W, strain NUM1, stronger effect = lower value 0.983 | locus YDR159W, strain sac3, stronger effect = lower value 0.977 | locus YDR162C, strain NBP2, stronger effect = lower value 0.995 | locus YDR195W, strain ref2 0.935 | locus YDR297W, strain sur2, stronger effect = lower value 0.975 | locus YDR318W, strain mcm21, stronger effect = lower value 0.999 | locus YDR334W, strain swr1, stronger effect = lower value 0.956 | locus YDR335W, strain msn5, stronger effect = lower value 0.982 | locus YDR388W, stronger effect = lower value 0.986 | locus YDR392W, strain spt3, stronger effect = lower value 0.993 | locus YDR502C, strain sam2, stronger effect = lower value 0.989 | locus YEL003W, strain gim4, stronger effect = lower value 0.973 | locus YEL037C, strain rad23, stronger effect = lower value 0.972 | locus YEL061C, strain CIN8 (second series), stronger effect = lower value 0.962 | locus YEL061C, strain CIN8, stronger effect = lower value 0.975 | locus YER015W, strain faa2, stronger effect = lower value 0.977 | locus YER016W, strain bim1, stronger effect = lower value 0.973 | locus YER110C, stronger effect = lower value 0.977 | locus YER111C, strain swi4, stronger effect = lower value 0.972 | locus YER155C, strain BEM2 (second series), stronger effect = lower value 0.981 | locus YER155C, strain BEM2, stronger effect = lower value 0.999 | locus YER167W, strain BCK2, stronger effect = lower value 0.999 | locus YFR010W, strain ubp6, stronger effect = lower value 0.96 | locus YGL078C, strain dbp3, stronger effect = lower value 0.99 | locus YGL086W, strain mad1, stronger effect = lower value 0.981 | locus YGL167C, strain pmr1, stronger effect = lower value 0.947 | locus YGL173C, strain kem1, stronger effect = lower value 0.967 | locus YGL227W, strain vid30, stronger effect = lower value 0.966 | locus YGL240W, strain doc1, stronger effect = lower value 0.965 | locus YGL248W, strain PDE1, stronger effect = lower value 0.976 | locus YGL253W, strain hxk2, stronger effect = lower value 0.982 | locus YGR135W, strain pre9, stronger effect = lower value 1 | locus YGR229C, strain SMI1, stronger effect = lower value 0.973 | locus YGR252W, strain gcn5, stronger effect = lower value 0.968 | locus YHR013C, strain ard1, stronger effect = lower value 0.942 | locus YHR027C, strain rpn1, stronger effect = lower value 0.973 | locus YHR030C, strain SLT2, stronger effect = lower value 0.991 and 0.975 | locus YHR079C, strain IRE1 (second series), stronger effect = lower value 0.99 | locus YHR079C, strain IRE1, stronger effect = lower value 0.969 | locus YHR094C, strain hxt1, stronger effect = lower value 0.988 | locus YHR129C, strain ARP1, stronger effect = lower value 0.993 | locus YHR142W, strain chs7, stronger effect = lower value 0.963 | locus YHR200W, strain rpn10, stronger effect = lower value 0.986 | locus YIL066C, strain RNR3, stronger effect = lower value 0.968 | locus YIL073C, strain SPO22, stronger effect = lower value 1.03 | locus YIL125W, strain kgd1, stronger effect = lower value 0.983 | locus YIR030C, strain dcg1, stronger effect = lower value 0.988 | locus YJL092W, strain hpr5, stronger effect = lower value 0.977 | locus YJL095W, strain BCK1 (second series), stronger effect = lower value 0.966 | locus YJL095W, strain BCK1, stronger effect = lower value 0.98 and 0.984 | locus YJL115W, strain asf1, stronger effect = lower value 0.951 | locus YJL129C, strain trk1, stronger effect = lower value 0.981 | locus YJL134W, strain LCB3, stronger effect = lower value 0.992 | locus YJL154C, strain vps35, stronger effect = lower value 0.975 | locus YJL164C, strain tpk1, stronger effect = lower value 0.963 | locus YJL166W, strain qcr8, stronger effect = lower value 0.976 | locus YJL168C, strain set2, stronger effect = lower value 0.978 | locus YJL187C, strain SWE1 (second series), stronger effect = lower value 0.965 | locus YJL187C, strain SWE1, stronger effect = lower value 0.972 | locus YJR043C, strain POL32, stronger effect = lower value 0.968
